{"source": "PubChem BioAssay AID1566", "about": "(Sanford-Burnham Center for Chemical Genomics, 2009)", "note": "“And” between values parts separate entries of the source, which are not always exact repeats. Equal entries are not always repeated. Hit rate of the full screen: of about 290,000 compounds, about 1,800 (0.62%) were called active. This excerpt belongs to a sample that is enriched for actives. Unmarked numbers belong to inactive results. No stated cut-off is given here; in the data, active means inhibition above about 50%; inactive means the rest.", "data": [{"assay": "inhibition of NOD2-driven NF-kB reporter – cell-based, luminescence, uHTS, HEK293 (AID 1566)", "settings": "HEK293 NOD2/NF-kB luciferase reporter, at 4 µM, active compounds read high", "values": [{"compound": "Cc1cc(C(=O)Nc2cccc(/C=C/C(=O)O)c2)c(C)o1", "inhibition": "5.6%"}, {"compound": "NC(=O)c1cnn(-c2cc(Oc3ccccc3)ncn2)c1N", "inhibition": "-54.7%"}, {"compound": "NC(=O)CN1CCN(CCN2C(=O)c3cccc4cccc(c34)C2=O)CC1", "inhibition": "1.7%"}, {"compound": "CC(=O)c1ccc(S(=O)(=O)N(C)C(C)CCc2ccco2)cc1", "note": "(stereo unspecified)", "inhibition": "54.3% (active)"}, {"compound": "C#CC(=O)N(c1cc(OC)ccc1OC)C(C(=O)NC1CCCC1)c1cccs1", "note": "(stereo unspecified)", "inhibition": "17%"}, {"compound": "O=C1OCCC1Sc1nnc(-c2cccnc2)n1-c1ccccc1F", "note": "(stereo unspecified)", "inhibition": "13.6%"}, {"compound": "CN=c1scc(-c2ccccc2F)n1/N=C/c1ccc[nH]1", "inhibition": "90.4% (active)"}, {"compound": "Cc1ccc(NC(=O)N(Cc2ccco2)Cc2cc3cc(C)cc(C)c3nc2Cl)cc1", "inhibition": "-17.3%"}, {"compound": "COc1ccc(-c2nn(C)c(=O)c3ccccc23)cc1NC(=O)COc1ccc(C)cc1", "inhibition": "53.6% (active)"}, {"compound": "CC(C(=O)NCc1ccccc1)N1CCN(c2ccc(F)cc2)CC1", "note": "(stereo unspecified)", "inhibition": "5.1%"}, {"compound": "CC(=O)Nc1ccc(NC(=O)CSc2nc3nc(-c4cccs4)cc(C(F)(F)F)c3c(=O)[nH]2)cc1", "inhibition": "5.7%"}, {"compound": "Cc1ccc(C)c(N2CCN(CC(=O)Nc3ccc([N+](=O)[O-])cc3C(=O)Nc3ccccc3F)CC2)c1", "inhibition": "-26.6%"}, {"compound": "Cc1n[nH]c(=O)nc1NC1CCCCC1", "inhibition": "3%"}, {"compound": "O=C(NCc1ccccc1F)C1CCCN1C(=O)Nc1cccc(F)c1", "note": "(stereo unspecified)", "inhibition": "-1.7%"}, {"compound": "COc1ccc(C(=O)Nn2c(SCc3cccc([N+](=O)[O-])c3)nc3ccccc3c2=O)cc1", "inhibition": "40.4%"}, {"compound": "COc1cc(/C=C2\\COC/C(=C\\c3ccc(O)c(OC)c3)C2=O)ccc1O", "inhibition": "2%"}, {"compound": "Cc1oc(-c2ccc(Cl)cc2)nc1CS(=O)CC(=O)NCCCN1CCN(Cc2ccccc2)CC1", "note": "(stereo unspecified)", "inhibition": "61.5% (active)"}, {"compound": "COc1ccc(/C=C/C(=O)Nc2ccccc2C(F)(F)F)cc1", "inhibition": "-25.4%"}, {"compound": "O=C(Nc1cccc(Cl)c1)c1ccc2c(c1)OCCO2", "inhibition": "-169%"}, {"compound": "Nn1c(-c2ccc(F)cc2)nc2ccccc2c1=O", "inhibition": "12.9%"}, {"compound": "CC1Cc2ccccc2N1c1ncnc2nc[nH]c12", "note": "(stereo unspecified)", "inhibition": "1.3%"}, {"compound": "COc1ccc(-c2nsc3c(N4CCCCC4)ncnc23)cc1", "inhibition": "-13.3%"}, {"compound": "CCS(=O)(=O)N1CCN(C(=O)c2cccc(OC)c2)CC1", "inhibition": "14.1%"}, {"compound": "CC1CCN(S(=O)(=O)c2ccc(NC(=O)CNC3CCCCC3)cc2)CC1", "inhibition": "-15.2%"}, {"compound": "O=C(N/N=C/c1cc([N+](=O)[O-])ccc1O)NC12CC3CC(CC(C3)C1)C2", "inhibition": "64% (active)"}, {"compound": "CC(C)(C)CC(=O)Nc1ccccc1N1CCN(c2ccccc2)CC1", "inhibition": "-19.6%"}, {"compound": "CCOC(=O)c1ccc(Nc2nc(N3CCOCC3)nc(N3CCOCC3)n2)cc1", "inhibition": "-7.2%"}, {"compound": "O=C(Nc1nc2ccc(F)cc2s1)c1cccs1", "inhibition": "-118%"}, {"compound": "Cc1ccc(C)c(-n2c(-c3ccc4c(c3)OCO4)n[nH]c2=S)c1", "inhibition": "13.9%"}, {"compound": "CN(C)CCNC(=S)NC1CCCCC1", "inhibition": "8.6%"}, {"compound": "Cc1occc1C(=O)n1nnc2ccccc21", "inhibition": "7.3%"}, {"compound": "c1cc[n+](CCC[n+]2ccccc2)cc1", "inhibition": "11.7%"}, {"compound": "Cc1cc(OCC(=O)NCCc2ccc(S(N)(=O)=O)cc2)c2c(C)c(C)c(=O)oc2c1", "inhibition": "8.3%"}, {"compound": "Nc1ccc(S(=O)(=O)O)cn1", "inhibition": "7.7% and 2.4%"}, {"compound": "COCCn1c(C)cc(C2=NNC(=Nc3ccccc3)SC2)c1C", "inhibition": "-146%"}, {"compound": "CCCCN1C=CC(=C2C(=O)c3ccccc3C2=O)C=C1", "inhibition": "79.8% (active)"}, {"compound": "Cc1onc(-c2ccccc2Cl)c1C(=O)N1CCCCC1C(=O)O", "note": "(stereo unspecified)", "inhibition": "8%"}, {"compound": "CCN1CCN(C2=C(NS(=O)(=O)c3ccc(Br)cc3)C(=O)c3ccccc3C2=O)CC1", "inhibition": "50.9% (active)"}, {"compound": "O=C(CCNS(=O)(=O)c1ccc(Br)cc1)NCCc1ccc(Cl)cc1", "inhibition": "-1.7%"}, {"compound": "COc1ccccc1OCc1nnc(SCC(=O)c2cc(Cl)ccc2OC)o1", "inhibition": "57.5% (active)"}, {"compound": "CC(C)(C)c1ccc(C(=O)NC(=S)Nc2nc3c(s2)CCCC3)cc1", "inhibition": "60.3% (active)"}, {"compound": "O=C(CN1C(=O)c2ccccc2S1(=O)=O)c1ccccc1", "inhibition": "52.5% (active)"}, {"compound": "N#Cc1c(-c2ccccc2)cc(-c2ccccc2)nc1SCc1nnc(-c2ccccc2)o1", "inhibition": "15.7%"}, {"compound": "Cc1nc(C)c(C(=O)N/N=C/c2cc(Br)ccc2O)s1", "inhibition": "50.9% (active)"}, {"compound": "CCc1ccc(NC(=S)N2CCC(NC(=O)c3ccccc3)CC2)cc1", "inhibition": "7.4%"}, {"compound": "Cc1nc2cc(N3CCCCC3)c(NC(=O)c3ccncc3)cc2c(=O)n1Cc1ccccc1", "inhibition": "10.5%"}, {"compound": "COc1ccc(CN(C)S(=O)(=O)c2nnc(NC(=O)c3cccc(OC)c3)s2)cc1", "inhibition": "29.7%"}, {"compound": "O=C(CSc1nnnn1C1CCCCC1)NNC(=O)c1ccco1", "inhibition": "5.4%"}, {"compound": "CC(=O)c1cc(CC=C(C)C)c(O)cc1O", "inhibition": "30.8%"}, {"compound": "CC(C)c1ccc(NC(=O)c2ccccc2NC(=O)C2CC=CCC2C(=O)O)cc1", "note": "(stereo unspecified)", "inhibition": "-9.6%"}, {"compound": "COc1ccc(CN(C)S(=O)(=O)c2nnc(NC(=O)c3cccc(F)c3)s2)cc1OC", "inhibition": "44.4%"}]}]}
